Source: PubChem BioAssay AID588335 (The Scripps Research Institute Molecular Screening Center, 2011)
The campaign covered roughly 360,000 compounds. About 4,500 (1.2%) were called active. The entries come from a sample that favours actives as a whole. A number with no mark means an inactive call. Cut-off read from the data, not from the text of the source: active = inhibition above about 30%; inactive = the rest.

assay: GDH-TPI coupling enzyme inhibitors, primary screen, artefact control for M. tuberculosis FBA inhibitor project, biochemical, absorbance, full deck (AID 588335); settings: GDH-TPI coupled enzyme counterscreen, NADH absorbance; at 4.8 µM; stronger effect = higher value;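 note: 0% = DMSO wells and 100% = wells lacking the enzyme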

Structure (SMILES)	inhibition
CC(Oc1ccc2c(-c3ccccc3)cc(=O)oc2c1)C(=O)NC(Cc1c[nH]c2ccccc12)C(=O)O (stereo not drawn)	15.9%
Cc1c(Cl)c([N+](=O)[O-])nn1Cc1ccc(C(=O)N/N=C\c2cc(Cl)ccc2O)o1	4.27%
COc1ccc2oc(C(=O)OCC(=O)N(CC(C)C)c3c(N)n(Cc4ccccc4)c(=O)[nH]c3=O)c(C)c2c1	-3.6%
CC(=O)c1ccc(OCCCC(=O)Nc2ccc(C)c(S(=O)(=O)N3CCOCC3)c2)cc1	7.22%
COc1ccc(CN2C(=O)C(C)S/C2=N/N=C/c2ccco2)cc1 (stereo not drawn)	28.3%
COC(=O)c1ccc(Nc2ncnc3sccc23)cc1	8.09%
CC(C)(C)OC(=O)N/N=C/c1ccc(C(=O)O)cc1	-4.41%
Cc1ccc(OCCCC(=O)Nc2ccc(S(=O)(=O)Nc3cc(C)nc(C)n3)cc2)cc1	-1.42%
O=C(NCc1ccco1)/C(=C/c1cccc([N+](=O)[O-])c1)NC(=O)c1ccco1	-4.48%
NC1=NC(=O)S/C1=C\c1ccc(O)cc1	15.8%
CC1(C)C[C@H]2C3=CCC4[C@@]5(C)CC[C@H](O)[C@](C)(CO)C5CC[C@@]4(C)[C@]3(C)C[C@@H](O)[C@@]2(CO)[C@@H](O)[C@@H]1O (stereo partly drawn)	8.82%
Cc1cn(C2CC(O)C(CO)O2)c(=O)n(CCCc2ccccc2)c1=O (stereo not drawn)	-7.8%
C=CCc1cccc2cc(C(=O)OCC)c(=O)oc12	10.2%
Cn1c(=O)[nH]c(=O)c2c1nc(NCCCn1ccnc1)n2Cc1cccc(Br)c1	33.2% (active)
C=CCn1c(Cn2nnc3ccccc32)nnc1SCC(=O)N/N=C/c1cc(Br)cc(OC)c1O	33.8% (active)
Cc1c(C(=O)NCCCc2ccccc2)cccc1[N+](=O)[O-]	10%
COC(=O)Cn1c(=NC(=O)CSCC(=O)Nc2cc(C)on2)sc2ccccc21	3.99%
CC(=O)C1=C(C)NC2=C(C(=O)CC(C)(C)C2)C1C (stereo not drawn)	0.31%
COC(=O)C1=NN(c2ccccc2)C2C(=O)N(c3ccccc3OC)C(=O)C12 (stereo not drawn)	21%
Cc1ccc(C(=O)Nc2c(C#N)c(C)c(C)n2Cc2ccccc2)cc1	-3.02%
COc1ccccc1-c1cnn2c(N3CCOCC3)cc(C)nc12	8.82%

Structure (SMILES)	inhibition
O=C(COC(=O)COc1cc(Cl)c(Cl)cc1Cl)NC1CC1	7.02%
O=C(O)CC(c1ccccc1F)N1Cc2ccccc2C1=O (stereo not drawn)	-3.95%
CCC(C)(C)NC(=O)C(c1ccc(O)cc1)N(Cc1ccco1)C(=O)CCC(=O)Nc1ccccn1 (stereo not drawn)	0%
CCC1Sc2ccc(S(=O)(=O)CCC(=O)NCc3cccs3)cc2NC1=O (stereo not drawn)	10%
CCC(C)(C)c1ccc(OCC(=O)N(C)C)c(C(C)(C)CC)c1	1.89%
C=CCNC(=S)/N=c1/ccccn1Cc1ccccc1	33.6% (active)
C[C@@H]1O[C@@H](OC[C@H]2O[C@@H](Oc3c(-c4ccc(O)cc4)oc4cc(O)cc(O)c4c3=O)[C@H](O)[C@@H](O)[C@@H]2O)[C@H](O)[C@H](O)[C@H]1O	17.6%
CN1CCN(c2ncc3c(n2)CC(c2ccccc2F)CC3=O)CC1 (stereo not drawn)	4.15%
COc1ccc(CN2CCCC(C(=O)N3CCCCC3)C2)cc1 (stereo not drawn)	4.14%
Cc1csc(Nc2ccc(Cl)cc2)[n+]1-c1ccc(Cl)cc1	2.24%
CCC(=O)Nc1c(S(=O)(=O)c2ccccc2)c2nc3ccccc3nc2n1Cc1ccccc1	27%
NC(=S)NN=Cc1ccc(OC(=O)COc2cc(Cl)c(Cl)cc2Cl)cn1	49.8% (active)
O=C(NCCc1ccccn1)c1cc(-c2ccc(Cl)cc2)nc2ccccc12	19.5%
CCC1CCCCN1S(=O)(=O)Cc1ccccc1Cl (stereo not drawn)	0.61%
CCc1c(C)n([O-])c2c([n+]1=O)CCCCC2	6.72%
O=C(CNC(=O)Cc1ccccc1)NCC(=O)OCC(=O)c1ccccc1Cl	4.58%
[O-][N+]12CCCCC1CCCC2CO (stereo not drawn)	-10.3%
CSC1=N/C(=C\C=C\c2cccs2)C(=O)S1	4.56%
CC(=O)C1=C(O)C(=O)N(c2ccc(Br)cc2)C1c1ccc([N+](=O)[O-])cc1 (stereo not drawn)	21.6%
Cc1cc(=O)[nH]c(N/N=C/c2ccc3c(c2)OCCO3)n1	46.9% (active)
CCOc1cc(/C=C2\SC(N3CCCCC3)=NC2=O)ccc1O	24.1%

Structure (SMILES)	inhibition
COc1ccc(C(=O)NCC2CCCCC2)cc1S(=O)(=O)N1CCCC1	1.39%
O=C(Cn1cc2c(n1)CCCCC2)NCCN1CCOCC1	-6.93%
C/C(=C\C(=O)c1ccccc1)Nc1cccc(O)c1	8.48%
CCN(CC)CCCNC(=S)N(CCO)Cc1cc2cc3c(cc2[nH]c1=O)OCO3	10.3%
Cc1noc(C)c1COc1ccc2ccc(=O)oc2c1	6.47%
COc1ccc(CNC(=O)c2c(C)cc(=O)oc2C)cc1OC	5.96%
COc1ccc(OC)c(/C=N/NC(=O)CSc2nnc(C)n2-c2ccccc2)c1	30.2%
O=C(O)CCn1cc(C=C2C(=O)NC(=S)NC2=O)c(-c2cccc(Br)c2)n1	-11.4%
COc1ccccc1/C=C/C=N/NC(=O)CN1CCN(Cc2ccccc2)CC1	49.7% (active)
Cc1nc(-c2ccccc2)sc1C(=O)/C=C/c1ccccc1	31.8% (active)
Cc1ccc(C(=O)O)cc1N1C(=O)CCCC1=O	2.24%
COc1ccc(-c2cc3ccc(OCc4nn[nH]n4)cc3oc2=O)cc1	34.6% (active)
O=C(c1ccco1)N1CCN(Cc2cccc(C(F)(F)F)c2)CC1	-0.77%
COc1ccc(CNC(=O)C[C@H]2C[C@H](C(=O)N3CCOCC3)[C@@]3(CCC4CCCC4)c4[nH]c5ccc(Cl)cc5c4CCN3C2=O)cc1OC	-3.13%
COc1ccc(/C=C2\SC(=O)N(CCC(=O)NCCCn3ccnc3)C2=O)cc1	43.6% (active)
COc1ccc(/C=C2\SC(=O)N(CCC(=O)NC3CCS(=O)(=O)C3)C2=O)cc1 (stereo not drawn)	41% (active)
Cc1cccc(OCC(=O)NCCNC(=O)c2cccnc2)c1	-7.55%
CCOC(=O)c1sc(N(Cc2ccccc2)C(=O)CN2C(=O)CN(C)C2=O)nc1C	-10.6%
CN(C)Cc1ccc(F)cc1Sc1cc(Cl)ccc1Cl	6.23%
NCCCCCC(=O)N/N=C/c1ccc2nccnc2c1	26.5%
CC(C)(C)c1cc[n+](-c2[nH]c(=O)sc2/C=N/N=C(\[O-])c2ccccc2)cc1	32.8% (active)
